This is part of a sample that, as a whole, favours compounds with a hit. Of some 83,000 tested, about 20% had one in any assay.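 A percent growth of 40 corresponds to 60% growth inhibition; 0 means no net growth; -100 means all cells died. Active threshold: below 10.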 A number with no mark means an inactive call. Activity calls are given as the source filed them.
The molecules below were run on HL-60(TB) leukemia (assay: NCI-60 one-dose screen, 48 h (100 = growth as untreated, 0 = no growth, -100 = all killed)). Details: 10 µM unless noted.
`COc1ccc(O)c(-c2cc(-c3ccccc3)c(C#N)c(=O)[nH]2)c1` showed a growth of 112%. Molecule `O=C(CN1CCCCC1)Nc1ccc2oc(=O)ccc2c1` has a growth of 78.1%. For `Cc1ccc(S(=O)(=O)N2CCCC2CO)cc1` (stereo not given), the growth was 97.7%. In the case of `O=C(/C=C/C12c3ccccc3C(c3ccccc31)C1C(=O)NC(=O)C12)c1ccc(F)cc1` (stereo not given), the growth is reported as -19.5% (active). `COc1ccc2c(c1OC)OCC(CN(C)C)C2=O` (stereo not given) was tested, and the growth was 40.1%. With `CC1CN(CC(O)c2ccc(Br)cc2)CCO1` (stereo not given) the growth was 85.4%. With `COc1ccc(C2=NN(C=O)C(c3cccc(Nc4ccnc5cc(Cl)ccc45)c3)C2)cc1` (stereo not given) the growth was -13.1% (active). Molecule `COc1ccc(/C(C#N)=C/c2cccc(OC)c2OC)cc1` has a growth of 76.7%. Molecule `O=C(O)c1c([N+](=O)[O-])cnc2ccccc12` has a growth of 92.4%. Work on `O=S(=O)(NCCO)c1ccc(OCCOc2ccc(S(=O)(=O)NCCO)cc2)cc1` yielded a growth of 68.4%. Molecule `S=C=Nc1ccc(N2CCOCC2)cc1` has a growth of 103%. Work on `CN1C(=O)C(C2=NN(C=O)C(c3ccc(F)cc3)C2)C(=O)N(C)C1=O` (stereo not given) yielded a growth of 105%. With `Cc1c(Cl)cccc1C(=O)Nc1nc2c(s1)CN(C(=O)Nc1cccc(C(F)(F)F)c1)CC2` the growth was 6.4% (active). Work on `C#CCNC(=O)[C@H](Cc1ccccc1)NC(=O)[C@]12CC[C@@H](C(=C)C)[C@@H]1[C@H]1CC[C@@H]3[C@@]4(C)Cc5c([nH]c6ccccc56)C(C)(C)[C@@H]4CC[C@@]3(C)[C@]1(C)CC2` yielded a growth of 93.1%. `[Cu+].[NH-][C@H]1C[N-]C(=O)[C@H]([C@H]2CCN=C(N)N2)[N-]C(=O)/C(=C\NC(N)=O)[N-]C(=O)[C@H](CNC(=O)C[C@@H](N)CCCN)[N-]C(=O)[C@H](CO)[N-]C1=O` showed a growth of 104%. `COC(=O)C1Cc2ccccc2CN1C(=O)c1ccc2c(c1)Cc1ccccc1-2` (stereo not given) gave a growth of 13.4% [50 µM]. `CNC(=O)c1cn(C2CC2)c2cc(N3CCN(C(=O)c4cc(OC)c(OC)c(OC)c4)CC3)c(F)cc2c1=O` gave a growth of 101%. `CC1(C)CC(=O)C2=C(C1)OC1=C(C(=O)CC(C)(C)C1)C2c1ccc(OCc2cn(-c3ccc(F)cc3F)nn2)cc1` showed a growth of 42.2%. For `C/C(=N\Nc1cc(C)c2cc(C)ccc2n1)c1ccccn1`, the growth was -54.9% (active). With `CCCCC1=C(Br)C(=O)c2ncccc2C1=O` the growth was 83.3%. In the case of `N#CC1(O)CCCCC1`, the growth is reported as 104%. With `CNc1ccccc1C(=O)N/N=C/C=C/c1ccccc1` the growth was -32.6% (active). For `NC(=O)N1CCOCC1`, the growth was 93.5%. `COc1ccc(-c2nnc(COc3ccc(NC(=O)Nc4ccccc4)cc3F)o2)cc1` gave a growth of 86.8%. `O=c1[nH]nc(-c2ccc(Cl)cc2)cc1Cc1ccccc1` was tested, and the growth was 77%. With `COc1ccc(-n2cnc3c(sc4ncc(Cl)cc43)c2=O)cc1` the growth was 90.1%. In the case of `NS(=O)(=O)c1cc(Br)c2c(c1)S(=O)(=O)NCN2`, the growth is reported as 71.2%. `COc1ccc(C(=O)OC2C(OC3C(O)COC(O[C@H]4C[C@H]5[C@@H]6CC=C7C[C@@H](O)CC[C@]7(C)[C@H]6CC[C@]5(C)[C@H]4[C@H](C)C(=O)CCC(C)C)C3OC(=O)C(C)C)OCC(O)C2O)cc1` (stereo not given in full) was tested, and the growth was -17% (active). `COc1cc(O)c2c(=O)c3c(CC=C(C)C)cc(OC)c(O)c3oc2c1` was tested, and the growth was -15.9% (active). For `O=S(=O)(NCCCNc1nccc(-c2c(-c3ccccc3)nc3occn23)n1)c1ccc(Cl)cc1`, the growth was 101%. With `O=S(=O)(O)CCI` the growth was 99.5%. With `CC(=O)c1c(C)[nH]c(-c2nc3ccc(N4CCN(C)CC4)cc3[nH]2)c1-c1ccc(N(C)C)cc1` the growth was -17.3% (active). In the case of `COc1ccc(/C=N/NC(=O)c2cnn(CC(O)Cc3ccccc3)c2N)cc1OC1CCCC1` (stereo not given), the growth is reported as 105%. For `COC(=O)[C@]12CC[C@@H](C)[C@H](C)[C@@H]1C1=CC[C@@H]3[C@@]4(C)C(C=O)=C[C@@](C)(COC(C)=O)[C@@H]4C(=O)C[C@@]3(C)[C@]1(C)CC2`, the growth was 29.8%. `Cc1cc(N2CCCCC2)nc(N2CCN(CC(=O)Nc3ccc4c(ccn4Cc4ccccc4)c3)CC2)n1` was tested, and the growth was 42.8%. With `CCOC(=O)c1c2c(c(C)n1Cc1ccc(OC)cc1)-c1oncc1CC2` the growth was 91.9%. For `CCc1ccc(-c2nnc(COc3ccc(-c4nc5cc(Cl)c(Cl)cc5[nH]4)cc3OC)o2)cc1`, the growth was 105%. `O=C1NCCN1/N=C/c1c(Cl)nc2n1CCS2` was tested, and the growth was 72.2%. `Cc1cc2nc(-c3ccccc3)c(-c3ccccc3)nc2cc1C` showed a growth of 48.3%. `CC1(C=O)NC(=O)NC1=O` (stereo not given) gave a growth of 87.5%.

Source: PubChem BioAssay (NCI)
